Measurements: PubChem BioAssay (EPA / NIEHS)
Records with an inconclusive call do not appear. Active and inactive are the calls of the source. Rule for the calls: active = hit-call score of the fitted dose curve at least 0.9, where 1 is the maximum; inconclusive = response in the unintended direction; inactive = score below 0.9.

Molecular target: Cellular tumor antigen p53 (Homo sapiens) (UniProt P04637)
Assay: TOX21_p53_BLA_p5_ratio: Tox21 HCT-116 p53 Agonism Beta-lactamase Assay, Ratio, Phase 5 (AID 2283599)
Text: TOX21_p53_BLA_p5 is a cell-based, single-readout assay that uses HCT116, a human intestinal cell line, […] in a 1536-well plate.TOX21_p53_BLA_p5_ratio is an assay readout measuring reporter gene via receptor activity and designed using inducible reporter (beta lactamase induction) detected with GAL4 b-lactamase reporter gene. The signal is derived from the ratio of cleaved (ch2) to uncleaved (ch1) reporter gene substrate used as the measure of target activity.Data from the assay component TOX21_p53_BLA_p5_ratio was analyzed into 1 assay endpoint. This assay endpoint, TOX21_p53_BLA_p5_ratio, was analyzed in the positive analysis fitting direction relative to DMSO as the negative control and baseline of activity. Using a type of inducible reporter, gain-of-signal activity can be used to understand changes in the reporter gene as they relate to the gene TP53. Furthermore, this assay endpoint can be referred to as a primary readout, because this assay has produced multiple assay endpoints and this ratio serves a reporter gene function to understand target activity. To generalize the intended target to other relatable targets, this assay endpoint is annotated to the DNA binding intended target family, where the subfamily is tumor suppressor.
Thawing Method: Place 14 mL of pre-warmed thaw medium into a 15 mL of conical tub. Remove the vial of cells to be thawed from liquid nitrogen and thaw rapidly by placing at 37C in a water bath with gentle agitation for 1-2 minutes. Decontaminate the vial by wiping with 70% ethanol before opening in a biological safety cabinet. Transfer the vial contents drop-wise into 14 mL of thaw medium in a sterile 15-mL conical tub. Centrifuge cells at 900 rpm for 4 minutes and resuspend in thaw medium. Transfer contents to the T75 tissue culture flask containing Thaw Medium and place flask in a humidified 37C/5% CO2 incubator. Switch to growth medium at first passage.Propagation Method: Aspirate medium, rinse once in DPBS, add 0.25% Trypsin/EDTA and swirl to coat the cell evenly. Add an equal volume of Growth Medium to inactivate Trypsin after 2-3 minutes incubation at 37C. Centrifuge cells at 900 rpm for 4 minutes and resuspend in growth medium. Cell should be passage or fed at least twice a week.Assay Protocol: Harvest cells from culture in growth medium and resuspend in assay medium. 2.2 Dispense 4000 cells/5 uL/well into 1536-well black/clear bottom plates using a Multidrop dispenser. After the cells were incubated at 37C for 5 hours, 23 nL of compounds dissolved in DMSO were transferred to the assay plate by a PinTool resulting in a 217-fold dilution. Incubate the plates for 16 hours at 37C, 5% CO2. Add 1 uL of 6X LiveBLAzer FRET B/G (CCF4-AM) Substrate Mixture to each well using a BioRAPTR dispenser and incubate the plates at room temperature for 2 hours. Measure fluorescence intensity at 460 and 530 nm emission and 405 nm excitation by an Envision detector. Data is expressed as the ratio of 460nm/530nm emissions. Add 4 uL of Cell-titer Glo to each well using BioRAPTR and incubate the plates at room temperature for 2 hours. Measure fluorescence intensity by a VewLux plate reader.

Sequence of Cellular tumor antigen p53 (Homo sapiens) (P04637 whole entry, looked up): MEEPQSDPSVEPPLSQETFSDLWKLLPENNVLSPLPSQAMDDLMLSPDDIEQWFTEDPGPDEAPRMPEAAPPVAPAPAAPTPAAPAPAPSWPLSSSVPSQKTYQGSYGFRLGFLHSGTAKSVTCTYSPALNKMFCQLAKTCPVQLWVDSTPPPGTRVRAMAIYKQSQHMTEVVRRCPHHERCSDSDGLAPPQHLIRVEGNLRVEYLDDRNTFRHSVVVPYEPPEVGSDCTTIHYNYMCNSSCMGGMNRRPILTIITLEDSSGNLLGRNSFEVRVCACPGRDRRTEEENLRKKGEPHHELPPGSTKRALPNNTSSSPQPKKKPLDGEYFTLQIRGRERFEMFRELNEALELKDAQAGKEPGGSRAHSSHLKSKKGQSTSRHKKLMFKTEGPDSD

SMILES | outcome | AC50
C[C@@H]1C[C@H]2[C@@H]3CCC4=CC(=O)C=C[C@]4(C)[C@@]3(F)[C@@H](O)C[C@]2(C)[C@@]1(O)C(=O)COC(=O)c1cccc(S(=O)(=O)O)c1 | inactive | 
CC(=O)c1nccs1 | inactive | 
Oc1c(I)cc(I)c2cccnc12 | inactive | 
CO[C@@H]1[C@@H](OC)[C@H](C)[C@@](O)(CC(=O)O)O[C@H]1[C@H](C)[C@H]1O[C@@]2(CC[C@@](C)([C@H]3CC[C@@](C)([C@@H]4O[C@@H]([C@H]5O[C@](C)(O)[C@H](C)C[C@@H]5C)C[C@@H]4OC4C[C@H](OC)[C@@H](OC)[C@H](C)O4)O3)O2)C[C@H](O)[C@H]1C (stereo not given in full) |  | 16.7 µM (active)
CCCCCCCCCCCCCCC(=O)O | inactive | 
Clc1cccc(Cl)c1NC1=NCCN1 | inactive | 
O=c1[nH]c(=O)c2ccccc2o1 | inactive | 
Cc1c(C)c2c(c(C)c1O)CC[C@@](C)(CCC[C@H](C)CCC[C@H](C)CCCC(C)C)O2 | inactive | 
COCCCN | inactive | 
O=C(O[C@H]1CN2CCC1CC2)N1CCc2ccccc2[C@@H]1c1ccccc1 | inactive | 
C[C@@H](O)[C@H](N)C(=O)O | inactive | 
CC/C=C/CCO | inactive | 
CC[C@H](C)C(=O)O[C@H]1CCC=C2C=C[C@H](C)[C@H](CC[C@@H]3C[C@@H](O)CC(=O)O3)[C@H]21 | inactive | 
CCCCCCCCCOC(=O)c1ccc(O)cc1 | inactive | 
CC(C)(C)NCC(O)CSc1nc(-c2ccc(C(N)=O)s2)cs1 (stereo not given) | inactive | 
O=C(O)CN(CCN(CC(=O)O)CC(=O)O)CC(=O)O | inactive | 
O=C1c2ccccc2C(=O)C1(O)O |  | 29 µM (active)
CN(C)CCN(C)CCN(C)C | inactive | 
Oc1cc2c(cc1O)[C@H]1c3ccc(O)c(O)c3OC[C@@]1(O)C2 | inactive | 
c1ccc2c(c1)CCc1ccccc1N2 | inactive | 

SMILES | outcome | AC50
CC(=O)O[C@H]1C[C@@H]2CC[C@@H]3[C@H](CC[C@@]4(C)[C@H]3C[C@H](N3CC[N+](C)(C)CC3)[C@@H]4OC(C)=O)[C@@]2(C)C[C@@H]1N1CC[N+](C)(C)CC1 | inactive | 
COc1cc2c3cc1Oc1cc(ccc1O)C[C@@H]1c4c(cc(OC)c(O)c4Oc4ccc(cc4)C[C@@H]3N(C)CC2)CC[N+]1(C)C | inactive | 
Cc1occc1S | inactive | 
c1ccc(CNCCNCc2ccccc2)cc1 | inactive | 
Nc1cc(=O)[nH]c(N)n1 | inactive | 
Cc1c(C(N)=O)cc([N+](=O)[O-])cc1[N+](=O)[O-] | inactive | 
OCCN(CCO)c1cccc(Cl)c1 | inactive | 
Cc1ccc([N+](=O)[O-])cc1Cl | inactive | 
COc1cc(/C=C/c2ccccc2)oc(=O)c1 | inactive | 
CC/C=C\CCO | inactive | 
Cc1cc(O)cc2c1O[C@](C)(CCC[C@H](C)CCC[C@H](C)CCCC(C)C)CC2 | inactive | 
C[N+](C)(C)CC(O)CC(=O)[O-] (stereo not given) | inactive | 
O=C(NOC[C@H](O)CO)c1ccc(F)c(F)c1Nc1ccc(I)cc1F | inactive | 
CC(C)C(O)(c1ccc(OC(F)(F)F)cc1)c1cncnc1 (stereo not given) | inactive | 
COc1cc(OC)c(C(=O)CCCN2CCCC2)c(OC)c1 | inactive | 
CC(C)=CCC1C(=O)N(c2ccccc2)N(c2ccccc2)C1=O |  | 7.67 µM (active)
CCOC(=O)CC(=O)OCC | inactive | 
COc1ccc(C(=O)c2ccc(C)cc2)c(O)c1 | inactive | 
CCCCNC(N)=O | inactive | 
CCOC(=O)[C@H](CCc1ccccc1)N[C@@H](C)C(=O)N1CCC[C@H]1C(=O)O | inactive | 
